# Source: PubChem BioAssay (NCATS)
# Inconclusive results are not listed. Where a call stands in place of a potency, no number is given. The source made the active and inactive calls. The call rests on the fitted dose curve.
# Experiment: Cytotoxicity counterscreen for inhibitors of SARS-CoV-2 cell entry (AID 1645845); further: nearly all actives have a fitted effect of over 50% in size
# Conditions: cell viability (SARS-CoV-2 entry assay cells); series mostly up to 57.1 µM
# Excerpt: Assay Provider: Wei Zheng, Ph.D.
# National Center for Advancing Translational Sciences, National Institute of Health, Rockville, MD.
# SARS-CoV-2 spike protein, within the viral envelope, mediates viral attachment and infection of host cells. The SARS-CoV-2 spike protein specifically binds to the host receptor ACE2 (Angiotensin-converting enzyme 2). This interaction promotes endocytosis of the viral particle, additional events lead to viral-host cell membrane fusion and release of the viral contents, allowing viral replication.
# While SARS-CoV-2 requires BSL-3 facilities for live virus work, pseudo-typed partices (PP) that incorporate SARS-CoV-2 spike proteins without replication elements could facilitate studies on viral entry mechanisms in a BSL-2 setting. This PP cell entry assay could also enable screening of small molecule compound libraries in BSL-2 setting to identify inhibitors of SARS-CoV-2 cell entry. To eliminate false positive compounds, ATP content cytotoxicity assay was screened in the same cell line.
# SEQUENCE No. (e.g., 1, 2, 3, etc.); […] (e.g., Cells, Incubation, Reagent, etc.); VALUE and DESCRIPTION.
# 1. Cells. Seed 1500 HEK293-ACE2 cells (Expi293F with stable expression of human ACE2) in 2 uL/well media (DMEM, 10% FBS, 1x L-glutamine, 1x Pen/Strep, 1 ug/ml puromycin) in white 1536-well assay plates (Greiner #782073).
# 2. Incubation. Incubate at 37 C with 5% CO2 overnight (~16 h).
# 3. Compounds. Dispense 23 nL/well compounds in DMSO via pin transfer.
# 4. Incubation. Incubate for 1 h at 37C 5% CO2.
# 5. Reagent. Dispense 2 uL/well of media (DMEM, 10% FBS, 1x L-glutamine, 1x Pen/Strep, 1 ug/ml puromycin).
# 6. Incubation. Incubate at for 48h at 37C 5% CO2
# 7. Reagent. Dispense 4 uL/well of ATPLite 1step luminescence assay reagent (PerkinElmer #6016739).
# 8. Incubation. Incubate for 15 min at room temperature.
# 9. Detection. Read luminescence signal (Viewlux plate reader, PerkinElmer). Data was normalized with wells containing cells as 100%, and wells without cells (media only control) as 0%.
# Potency means the concentration at half of the fitted maximal effect.
row,SMILES,Potency
1,Cc1cccc(N(C)C(=S)Oc2ccc3c(c2)C2CCC3C2)c1 (stereo not given),inactive
2,CCCCCCCCCCCCCCCCC(C(=O)O)C(O)(CC(=O)O)C(=O)O (stereo not given),inactive
3,CCOC(=O)C1=C(C)NC(C)=C(C(=O)OCC)C1c1ccccc1/C=C/C(=O)OC(C)(C)C,inactive
4,CC(Cc1ccccc1)NCc1ccccc1Cl (stereo not given),inactive
5,NC(CSCC(=O)O)C(=O)O (stereo not given),inactive
6,Cc1ccc(O)cc1,inactive
7,COc1cc(O)c(C(=O)c2ccccc2)cc1S(=O)(=O)O,inactive
8,C/C=C/c1ccc(OC)cc1,inactive
9,CCOCCn1c(N2CCCN(C)CC2)nc2ccccc21,inactive
10,CC1(C)[C@@H]2CC[C@@]1(C)C(=O)C2,inactive
11,COC(=O)C1=C(C)NC(C)=C(C(=O)OCCCN2CCC(c3ccccc3)(c3ccccc3)CC2)C1c1cccc([N+](=O)[O-])c1 (stereo not given),28.2 µM (active)
12,CCCCC1(COC(=O)CCC(=O)O)C(=O)N(c2ccccc2)N(c2ccccc2)C1=O,inactive
13,CCC(=O)O[C@]1(C(=O)COC)[C@@H](C)C[C@H]2[C@@H]3CCC4=CC(=O)C=C[C@]4(C)C3(F)[C@@H](O)C[C@@]21C (stereo not given in full),inactive
14,O=c1[nH]cnc2c1ncn2[C@@H]1O[C@H](CO)[C@@H](O)[C@H]1O,inactive
15,Nc1ccn([C@H]2CC[C@@H](CO)O2)c(=O)n1,inactive
16,CC(=O)/C=C/C=C1/C2CCC(C2)C1(C)C (stereo not given),inactive
17,N[C@@H](CSCCCO)C(=O)O,inactive
18,NC(=O)OCCCc1ccccc1,inactive
19,OC(CCCN1CCCCC1)(c1ccccc1)c1ccccc1,inactive
20,CCN(CC)Cc1nccn1-c1ccc([N+](=O)[O-])cc1C(=O)c1ccccc1Cl,inactive

row,SMILES,Potency
1,NC(=O)CC[C@@H](N)C(=O)O,inactive
2,C[C@H](N)[C@H](O)c1ccc(O)c(O)c1,inactive
3,CC(C)(C)CC(=O)OCC(=O)[C@@]1(O)CC[C@H]2[C@@H]3CCC4=CC(=O)C=C[C@]4(C)[C@H]3[C@@H](O)C[C@@]21C,inactive
4,N[C@H](Cc1c[nH]c2ccccc12)C(=O)O,inactive
5,NS(=O)(=O)c1ccc(N2CCCCS2(=O)=O)cc1,inactive
6,CC(C)NCC(O)COc1ccc(COCCOC(C)C)cc1 (stereo not given),inactive
7,CC(=O)N(CC(O)CN(C(C)=O)c1c(I)c(C(=O)NCC(O)CO)c(I)c(C(=O)NCC(O)CO)c1I)c1c(I)c(C(=O)NCC(O)CO)c(I)c(C(=O)NCC(O)CO)c1I (stereo not given),inactive
8,Nc1nc2ncc(CNc3ccc(C(=O)N[C@@H](CCC(=O)O)C(=O)O)cc3)nc2c(=O)[nH]1,inactive
9,COc1cccc(CCc2ccccc2OCC(CN(C)C)OC(=O)CCC(=O)O)c1 (stereo not given),inactive
10,O=C(O)CCC(=O)Nc1ccc(S(=O)(=O)Nc2nccs2)cc1,inactive
11,CCN1CCN(c2cc(-c3ccc(F)cc3)c3c(n2)CCCCCC3)CC1,inactive
12,CCOc1ccc(C(=O)OCCN(CC)CC)cc1,inactive
13,CCOc1cc(N)c(Cl)cc1C(=O)NCC1CN(Cc2ccc(F)cc2)CCO1 (stereo not given),inactive
14,CCOc1ccc(NC(C)=O)cc1,inactive
15,NC(N)=NC(=O)c1nc(Cl)c(N)nc1N,inactive
16,CCN(CC)C(=O)c1cccc(C)c1,inactive
17,CN1C2CCC(C)(C)C1CC(OC(=O)C(O)(c1cccs1)c1cccs1)C2 (stereo not given),inactive
18,COC(=O)[C@H]1[C@H]2C[C@@H]3c4[nH]c5cc(OC)ccc5c4CCN3C[C@H]2C[C@@H](OC(=O)/C=C/c2ccc(O)c(OC)c2)[C@@H]1OC,inactive
19,O=C(CCCCCCCCC#CI)Oc1ccccc1,inactive
20,CCN(CCCCOC(=O)c1ccc(OC)c(OC)c1)C(C)Cc1ccc(OC)cc1 (stereo not given),inactive
